FBPA coupling cs: inhibits coupling enzyme system, counter-screen for aldolase hits; actives 0.67% (n = 290,000); AID 2472; coupling enzyme system counterscreen, AmpLite Red fluorescence; activity change, negative = inhibition, % at 58.2 µM, hits read low; in the data active means activity change below about -30%
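Final compound at 57.5 uM, incubated 10 min at RT with coupling enzyme reagent (glyceraldehyde-3-phosphate), then 20 min with substrate and AmpLite Red detection. Fluorescence read at 525/598 nm; tests interference with the coupling assay, not aldolase inhibition.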
ELG1 repair inh: inhibitors of ELG1-dependent DNA repair in HEK293T cells; HEK293T ELG1-luciferase reporter, luminescence, 16 h; DNA damage induced by 5-fluorouridine; Potency, µM (highest dose often 46.1 µM), inactives show at the top dose activity change, negative = inhibition, most hits filed as inhibitors; actives 2.3% (n = 330,000); further: potency means the concentration at half of the fitted maximal effect; nearly all actives have a fitted effect of over 55% in size
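Cells (2,000 per well) received 5-fluorouridine plus test compound or DMSO and were incubated 16 hr at 37 °C, 5% CO2. Luciferase activity was read by luminescence 30 min after ONE-Glo addition; signal suppression marked inhibition of damage-induced ELG1 function.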
Gal4-VP16 FLuc: inhibits Gal4-VP16 luciferase reporter, ROR gamma counter-screen; Drosophila S2 Gal4-VP16 UAS-luciferase, luminescence, 20 h; Potency, µM (series often up to 53.6 µM), without a hit: at the top dose activity, negative = inhibition, usual class: inhibitors; actives 3.5% (n = 310,000);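 further: Gal4-VP16 expression switched on by copper sulfate through the metallothionein promoter; potency means the concentration at half of the fitted maximal effect; nearly all actives have a fitted effect of over 50% in size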
RORg inh: blocks mouse ROR gamma transcriptional activity | P51450 | Potency, µM (titrated, usually from 53.6 µM), without a hit: top-dose activity change, negative = inhibition, most hits filed as inhibitors | AID 2551 | actives 5.4% (n = 310,000) | Drosophila S2 Gal4-RORgamma UAS-luciferase reporter, 20 h; further: potency means the concentration at half of the fitted maximal effect; nearly all actives have a fitted effect of over 60% in size
Target sequence (P51450 whole entry, looked up, the tested form may be a part): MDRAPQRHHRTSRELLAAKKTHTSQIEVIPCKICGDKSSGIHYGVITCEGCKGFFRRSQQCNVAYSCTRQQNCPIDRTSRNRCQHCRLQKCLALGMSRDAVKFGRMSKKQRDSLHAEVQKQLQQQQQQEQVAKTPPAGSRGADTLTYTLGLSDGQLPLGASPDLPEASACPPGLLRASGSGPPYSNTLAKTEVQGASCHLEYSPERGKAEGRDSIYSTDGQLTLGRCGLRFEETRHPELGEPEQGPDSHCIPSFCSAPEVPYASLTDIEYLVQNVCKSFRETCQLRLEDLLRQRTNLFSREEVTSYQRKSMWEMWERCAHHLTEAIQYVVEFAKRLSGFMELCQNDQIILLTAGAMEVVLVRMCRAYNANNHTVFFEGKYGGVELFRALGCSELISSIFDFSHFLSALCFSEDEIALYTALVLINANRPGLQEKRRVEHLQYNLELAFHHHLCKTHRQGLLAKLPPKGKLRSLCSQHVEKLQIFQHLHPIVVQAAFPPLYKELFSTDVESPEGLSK
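Drosophila S2 cells stably expressing Gal4-DBD/mouse RORγ fusion under metallothionein promoter plus UAS-luciferase; compound 1 h, then 700 uM CuSO4 induction for 20 h at ambient temperature; inhibition read as reduced luminescence.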
TSHR antagonist: blocks TSH signaling through the human TSH receptor | actives 0.2% (n = 330,000) | TSHR-expressing cells, TSH-stimulated cAMP HTRF, 2 h; active compounds read low | activity change, negative = inhibition, % at 11.5 µM;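 active means activity change below a set negative limit, meaning inhibition stronger than a set level, cut at about -70% in these data; inconclusive means activity change between two set negative limits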
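Antagonism was scored as loss of TSH-driven cAMP in TSHR cells, stimulated with 4nM TSH (EC80) for 2 hours at 37 deg C and detected by homogeneous HTRF competition immunoassay.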
* hit, by the source's call; [ ] = remark or other dose. Shown are actives, neighbours in structure and some others; about 8% of the full set was active somewhere. Unless noted, the call rests on the fitted dose curve; in most records, active means well fitted curve in the direction sought with a large enough effect; inconclusive means small, poorly fitted or top-dose-only effect, or another doubt; inactive means no such curve, though single readings can be large; an effect the other way counts as inactive or inconclusive. On the % scale 0 is the no-effect control and ±100 the full control effect.

For Cc1noc(C)c1CSc1ncnc2sc3c(c12)CCCCC3 the results were FBPA coupling cs 10.0, ELG1 repair inh 5.6%, Gal4-VP16 FLuc inconclusive, RORg inh 7.94µM* and TSHR antagonist -12.3.
Screening CCOc1ccc(S(=O)(=O)NCc2ccccc2)cc1C(N)=O returned FBPA coupling cs -20.1, ELG1 repair inh inconclusive, Gal4-VP16 FLuc inconclusive, RORg inh -0.8% and TSHR antagonist 1.7.
Screening CCCNC(=S)Nc1ccccc1 returned FBPA coupling cs 1.9, ELG1 repair inh 2.4%, Gal4-VP16 FLuc inconclusive, RORg inh 10µM* and TSHR antagonist 0.9.
COc1ccc(OC2CCN(S(=O)(=O)c3ccc(OC)cc3)CC2)cc1 was read as FBPA coupling cs 1.1, ELG1 repair inh 14.6µM*, Gal4-VP16 FLuc -3.0%, RORg inh inconclusive and TSHR antagonist -12.9.
`C/C(=N\NC(=O)CC#N)c1cc2ccccc2oc1=O` gave FBPA coupling cs 2.4, ELG1 repair inh 10.5%, Gal4-VP16 FLuc 6.31µM*, RORg inh 6.31µM* and TSHR antagonist -9.3.
`O=C(CSc1nnc(CCc2ccccc2)n1-c1ccc(Cl)cc1)c1ccccc1` gave FBPA coupling cs 4.0, ELG1 repair inh -15.4%, Gal4-VP16 FLuc inconclusive, RORg inh 11.2µM* and TSHR antagonist -14.6.
O=C(NC(=S)Nc1cc(-c2nc3ccccc3[nH]2)ccc1Cl)c1ccc2c(c1)OCO2 was read as FBPA coupling cs -0.4, ELG1 repair inh inconclusive, Gal4-VP16 FLuc -11.2%, RORg inh 12.6µM* and TSHR antagonist -8.1.
`CN=C(NC#N)NCCSCc1csc(N=C(N)N)n1` gave FBPA coupling cs -1.4, Gal4-VP16 FLuc -1.8% and RORg inh 6.0%.
For O=C(/C=C/c1cccc(F)c1)Nc1cc(S(=O)(=O)N2CCOCC2)ccc1Cl the results were ELG1 repair inh 25.9µM* and TSHR antagonist -6.5.
Cn1nc([N+](=O)[O-])c2c(-c3nc4ccccc4s3)c(N)n(C3CCCCC3)c2c1=O was read as FBPA coupling cs -6.8, ELG1 repair inh inconclusive, Gal4-VP16 FLuc -2.1%, RORg inh 29.1% and TSHR antagonist -0.5.
CCn1cc(C(=O)NCc2ccc3c(c2)OCO3)c(=O)c2cc(F)c(N3CCN(C(=O)c4ccco4)CC3)cc21 was read as FBPA coupling cs 1.2, ELG1 repair inh 9.2µM*, Gal4-VP16 FLuc inconclusive, RORg inh 11.0% and TSHR antagonist -16.9.
Screening CCN=c1scc(C)n1/N=C/c1cc(Br)c(O)c(OC)c1 returned FBPA coupling cs -13.9, ELG1 repair inh 5.8µM*, Gal4-VP16 FLuc -15.1%[10 µM], RORg inh 2.2% and TSHR antagonist 4.5.
COc1ccc(-c2csc(NC(=O)CCn3cnc4ccccc4c3=O)n2)cc1OC was read as FBPA coupling cs -0.8, ELG1 repair inh 7.31µM*, Gal4-VP16 FLuc -26.0%, RORg inh -33.6% and TSHR antagonist 10.7.
For O=C(Cc1ccccc1)Nc1ccc(N2CCOCC2)cc1N1CCOCC1 the results were FBPA coupling cs -16.1, ELG1 repair inh 4.7%, Gal4-VP16 FLuc -5.0%, RORg inh -4.9% and TSHR antagonist -2.6.
For Cc1nc2ccc(NS(=O)(=O)c3ccc(F)c(C)c3)cc2[nH]1 the results were FBPA coupling cs -14.4, ELG1 repair inh inconclusive, Gal4-VP16 FLuc 7.08µM*, RORg inh inconclusive and TSHR antagonist -9.1.
Screening Cc1ccc2oc(Nc3nc(C)c(C)c(C)n3)nc2c1 returned FBPA coupling cs 0.8, ELG1 repair inh inconclusive, Gal4-VP16 FLuc 6.4%, RORg inh inconclusive and TSHR antagonist 0.4.
For O=C(NNC(=O)c1ccco1)c1ccccc1 the results were FBPA coupling cs 4.3, ELG1 repair inh inconclusive, Gal4-VP16 FLuc -9.7%, RORg inh -11.3% and TSHR antagonist 24.8.
Screening CC(C)(C)CC(=O)NC(=S)N1CCCCCC1 returned FBPA coupling cs 1.4, ELG1 repair inh -7.6%, Gal4-VP16 FLuc inconclusive, RORg inh 7.94µM* and TSHR antagonist 3.2.
For CCOc1ccc(C2CC(=O)NC2=O)cc1 (stereo not given) the results were FBPA coupling cs 0.5, ELG1 repair inh 13.6%, Gal4-VP16 FLuc 1.3%, RORg inh 16.8% and TSHR antagonist -0.6.
`COc1ccc(Nc2ccccc2NC(=O)c2ccccc2Br)cc1` gave FBPA coupling cs 0.1, ELG1 repair inh -6.9%, Gal4-VP16 FLuc -14.2%, RORg inh -0.7% and TSHR antagonist 9.6.
O=C(NCc1cccnc1)c1ccc(COc2ccc3c(c2)CCC3)o1 was read as FBPA coupling cs -1.9, ELG1 repair inh inconclusive, Gal4-VP16 FLuc 20µM*, RORg inh -109.7% and TSHR antagonist -7.6.
For CCn1c(NC(=O)c2ccccc2)nc2ccccc21 the results were FBPA coupling cs -2.6, ELG1 repair inh inconclusive, Gal4-VP16 FLuc 2.51µM*, RORg inh 0.316µM* and TSHR antagonist 0.9.
`O=C(Nc1ccc(OCC(F)(F)C(F)F)cc1)c1ccncc1` gave FBPA coupling cs 1.4, ELG1 repair inh inconclusive, Gal4-VP16 FLuc -26.3%, RORg inh 7.2% and TSHR antagonist 2.5.
Screening O=C1C[C@@H](O)[C@@H](O)[C@@H]2[C@H]3C(=O)N(c4ccc(F)cc4F)C(=O)[C@@H]3CC[C@H]12 returned FBPA coupling cs 4.8, Gal4-VP16 FLuc -0.4%[10 µM] and RORg inh -3.8%[10 µM].
COc1ccc(NC(=O)CSc2nnc(-c3cccc(O)c3)o2)cc1 was read as FBPA coupling cs -15.8, ELG1 repair inh inconclusive, Gal4-VP16 FLuc -12.4%, RORg inh -35.5% and TSHR antagonist 38.4.
O=C(NC(=S)Nc1nc(-c2ccccc2)cs1)c1cncc(Br)c1 was read as FBPA coupling cs 3.4, ELG1 repair inh -2.4%, Gal4-VP16 FLuc inconclusive, RORg inh 1.58µM* and TSHR antagonist -18.8.

High-throughput results: PubChem, National Center for Advancing Translational Sciences (NCATS)
